Screening results as filed in PubChem BioAssay.
WNV NS2B-NS3 inh – inhibitors of West Nile virus NS2B-NS3 protease | WNV NS2B-NS3 protease, fluorogenic substrate Ex360/Em465; stronger effect = lower value | z-score (concentration not given with the values) | hit rate 0.18% among 65,000; in the data active = z-score below about -3
BAP1 inh – human BAP1 deubiquitinase inhibition | recombinant BAP1, Ub-AMC hydrolysis fluorescence kinetic; stronger effect = lower value | calls only at 20 µM | AID 436 | hit rate 0.48% among 72,000 | Q92560;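 active = activity remaining at or below 50% of control, provided the compound also passes the data quality filters; inactive = the rest, including low values that fail the filters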;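 note: 100% = DMSO wells rate and 0% = substrate alone blank rate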
Cdc25B inh – human M-phase inducer phosphatase 2 inhibition. AID 368. hit rate 0.1% among 65,000. P30305. recombinant Cdc25B, OMFP fluorescence Ex485/Em525. inhibition, %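 (compounds tested at 10 µM final in the well)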; in the data active = inhibition above about 50%
Target sequence (P30305 whole entry, looked up): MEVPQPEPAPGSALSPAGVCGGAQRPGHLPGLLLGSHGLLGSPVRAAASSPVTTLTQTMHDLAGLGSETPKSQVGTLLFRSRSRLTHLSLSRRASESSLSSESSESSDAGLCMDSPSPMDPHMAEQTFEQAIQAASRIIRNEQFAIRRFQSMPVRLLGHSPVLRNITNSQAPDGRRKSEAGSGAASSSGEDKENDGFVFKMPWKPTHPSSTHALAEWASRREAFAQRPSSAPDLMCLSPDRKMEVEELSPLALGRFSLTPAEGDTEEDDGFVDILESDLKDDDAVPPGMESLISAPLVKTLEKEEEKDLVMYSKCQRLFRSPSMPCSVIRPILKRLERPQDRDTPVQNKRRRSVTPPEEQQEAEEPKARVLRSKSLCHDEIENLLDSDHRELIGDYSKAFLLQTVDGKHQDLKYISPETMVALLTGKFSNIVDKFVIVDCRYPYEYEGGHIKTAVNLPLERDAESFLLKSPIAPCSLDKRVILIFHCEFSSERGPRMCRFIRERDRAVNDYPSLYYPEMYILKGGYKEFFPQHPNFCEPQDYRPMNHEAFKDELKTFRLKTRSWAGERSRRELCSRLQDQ
MKP-1 inh – inhibitors of human MKP-1 phosphatase; inhibition, %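 (compounds tested at a single concentration somewhere between 10 and 100 µM)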; P28562; hit rate 0.15% among 65,000; recombinant MKP-1, OMFP hydrolysis fluorescence;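 active = inhibition above about 50%, limit read from the data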;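 note: 0% = DMSO max control wells and 100% = wells with enzyme stopped by NaOH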
MMP-13 inhibitor – MMP13 (human) collagenase inhibition | inhibition, % at 4 µM | MMP-13 fTHP FRET cleavage, Mca fluorescence | hit rate 0.07% among 65,000 | P45452;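 active = inhibition above the mean of compound-free control plate wells plus 3 SD, cut at about 14% in these data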;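 note: 0% = DMSO wells and 100% = wells with reference MMP-13 inhibitor after basal subtraction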
Redox 05 DTT – counter-screen for Cdc25B probes: redox cycling H2O2 in 0.5 mM DTT; hit rate 50% among 30; cell-free redox cycling H2O2 generation; shares compounds with Cdc25B inh; EC50, µM; in the data active = EC50 below about 30 µM
Redox H2O2 1DTT – redox cycling H2O2 generation, Cdc25B counter-screen | shares compounds with Cdc25B inh | cell-free redox cycling H2O2 generation, 1 mM DTT | EC50, µM | 30 tested, under 10 active; in the data active = EC50 below about 50 µM
Redox H2O2 – counter-screen for MKP-1 and MKP-3 probes: redox cycling H2O2 generation | DTT, phenol red/HRP | EC50, µM | 60 tested, under 10 active | shares compounds with MKP-1 inh | AID 672; call rule not given here
BAP1 inh confirm – BAP1 (human) enzyme inhibition, confirmed; hit rate 8% among 310; % of control activity, % at 20 µM; shares compounds with BAP1 inh; AID 753; purified BAP1, Ub-ethyl ester hydrolysis, HPLC; stronger effect = lower value;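 active = percent of control activity at or below 60%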
* = called active by the depositor; i = inactive; nt = no result shown; + = active, no number. In the library only some 0.93% were active in any assay of this set; here they are far more common.

SMILES	WNV NS2B-NS3 inh	BAP1 inh	Cdc25B inh	MKP-1 inh	MMP-13 inhibitor	others
Cc1ncc(CCl)c(CO)c1O	nt	i	nt	nt	nt
CCN(CC)C(=O)c1ccc(NC(=O)Cn2nc(C)c3ccccc3c2=O)cc1	1.58	i	71.2*	-0.3	4.2
CNc1ccc(C)cc1C(=O)c1cccc(Br)c1	nt	i	nt	nt	nt
COP(=O)(OC)C(O)C(Cl)(Cl)Cl (stereo not given)	-3.44*	i	-15.3	-9.8	1.8
CCCCCCn1c(=O)c(C(=O)Nc2c(C)n(C)n(-c3ccccc3)c2=O)c(O)c2ccccc21	-0.51	+	2.6	-35.8	3.0	BAP1 inh confirm=95.3
COc1ccc(N2CCN(C(CNC(=O)Oc3ccccc3)c3cccnc3)CC2)cc1 (stereo not given)	-7.25*	i	11.6	8.6	-6.4
Cn1ncnc2c(=O)n(C)c(=O)nc1-2	-0.47	i	101.8*	100.7*	5.0	Redox 05 DTT=1.17*;Redox H2O2 1DTT=3.16*;Redox H2O2=10.7*
COc1ccc(C2(CN)CCCCC2)cc1OC	nt	i	nt	nt	nt
O=C(NCC(c1cccnc1)N1CCN(c2ccccc2F)CC1)Oc1ccccc1 (stereo not given)	0.38	i	-4.8	-15.9	3.4
CCNCC1(c2ccc(OC)c(OC)c2)CCCC1	-4.84*	i	1.2	-23.7	0.3
CN1C(=O)N(C)C(=O)C(CCc2ccncc2)(Cc2ccc3c(c2)OCO3)C1=O	-1.31	i	-14.5	11.6	6.6
COc1cc(OC)c(OC)cc1CC1C(=O)N(C)C(=O)N(C)C1=O	nt	i	nt	nt	nt
CCn1c(=O)n(CC(=O)N2CCC3(CC2)OCCO3)c(=O)c2ccccc21	-0.33	i	53.4*	0.7	2.3
CCCCCn1c(=O)c(C(=O)Nc2ccncc2)c(O)c2ccccc21	-0.38	+	-18.0	1.1	-0.8
O=C1NC(=O)C(CCc2ccncc2)(C2CCCCC2)C(=O)N1	0.2	i	8.4	-19.4	51.7*
